Where “and” joins values, the source holds several entries; their conditions need not be identical. Identical values can stand only once. Some compounds were tested as several samples or in several runs, with calls that do not always agree. Calls of active or inactive are those of the source. Unless noted, the rule behind the calls is not given here.
Tests used:
[1] = P. berghei load reduction in hepatocytes – cell-based, HepG2, luciferase luminescence, HepG2 viability, primary screen (AID 624349; in the data active = parasite load remaining mostly below about 12%, no sharp cut-off; inactive = mostly above about 10%;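 note: 100% = mean of DMSO negative control wells on the same plate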); conditions: P. berghei liver stage in HepG2, luciferase luminescence, concentration not given here; parasite load remaining: stronger effect = lower value; viability: measured here: HepG2 viability without parasites
[2] = signal quenchers or enhancers, Cy5 substrate/SSB – biochemical, NIH Clinical Collection, E. coli SSB, artefact control for HCV NS3 helicase inhibitor project (AID 743268); conditions: Cy5-oligo bound E. coli SSB, fluorescence interference
[3] = system: Hepatitis C virus NS3 helicase; assay: blockers of NS3h binding to DNA – biochemical, fluorescence polarization, NIH Clinical Collection, primary screen (AID 743270); conditions: NS3 helicase binding to Cy5-dT15 DNA, stronger effect = higher value, concentration not given here
[4] = molecular target: Single-stranded DNA-binding protein (Escherichia coli (strain K12)) (UniProt P0AGE0); assay: SSB-ssDNA binding inhibitors – biochemical, fluorescence polarization, NIH Clinical Collection, counter-screen for HCV NS3 helicase inhibitor project (AID 743271; in the data active = inhibition above about 28%); conditions: E. coli SSB-DNA binding, stronger effect = higher value, concentration not given here
[5] = compounds distorting NS3 helicase fluorescence signal – biochemical, NIH Clinical Collection, artefact control for HCV NS3 helicase inhibitor project (AID 743272); conditions: fluorescence interference counterscreen, HCV NS3 helicase assay; stronger effect = lower value;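 note: HCV NS3 helicase with a Cy5 labelled single stranded DNA probe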
[6] = system: Neuropilin-2 / VEGF-C interaction (human); assay: small molecules blocking Neuropilin-2/VEGF-C interaction – biochemical, microplate binding format, z-score (AID 743281); conditions: microplate NRP2/VEGF-C binding assay; stronger effect = lower value
[7] = Wnt pathway potentiators raising nuclear beta-catenin – imaging, WNT3A-conditioned medium, mouse C2C12, NPC library, primary screen (AID 1117326; in the data active = nuclear beta-catenin stimulation mostly above about 4.2%, no sharp cut-off; inactive = mostly below about 10%); conditions: stronger effect = higher value

| SMILES | parasite load remaining [1] | viability [1] | fluorescence ratio [2] | inhibition [3] | inhibition [4] | fluorescence ratio [5] | z-score [6] | nuclear beta-catenin stimulation ([7]; at 10 µM) | nuclear beta-catenin stimulation ([7]; stimulation, at 2 µM) | outcome [6] |
| --- | --- | --- | --- | --- | --- | --- | --- | --- | --- | --- |
| CCOC(=O)C1=C(C)NC(C)=C(C(=O)OCC)C1c1ccccc1/C=C/C(=O)OC(C)(C)C | -0.13% (active) and 24.4% (inactive) | 74.1% and 104% | 0.9 (inactive) | 3.28% (inactive) | 3.54% (inactive) | 0.9 (inactive) | -0.248 (inactive) | 3% (inactive) | 1.2% |  |
| CC1CCN(CCCC(=O)c2ccc(F)cc2)CC1 | 55.3% (inactive) | 68.6% | 1 (inactive) | -3.71% (inactive) | 1.97% (inactive) | 0.99 (inactive) | 1.36 (inactive) | 1.8% (inactive) | 0.7% |  |
| CC(C)c1ccc2oc3nc(N)c(C(=O)O)cc3c(=O)c2c1 | 196% (inactive) | 67.7% | 1.01 (inactive) | 2.77% (inactive) | 6.06% (inactive) | 0.99 (inactive) | 0.737 (inactive) | 0.2% (inactive) | -1.6% |  |
| O=c1[nH]cnc2c1ncn2[C@H]1CC[C@@H](CO)O1 | 41.8% (inactive) and 84.4% (inactive) and 65.2% (inactive) | 46.9% and 69.4% and 110% | 1.06 (inactive) | 1.19% (inactive) | 0.67% (inactive) | 1.01 (inactive) |  | -2.1% (inactive) | -0.4% | inactive |
| Cc1[nH]cnc1CN1CCc2c(c3ccccc3n2C)C1=O | 109% (inactive) | 87.6% | 0.99 (inactive) | -8.32% (inactive) | -4.72% (inactive) | 0.96 (inactive) | 0.471 (inactive) | 1.1% (inactive) | 1.4% |  |
| CC[N+](C)(CC)CCOC(=O)C(O)(c1ccccc1)C1CCCCC1 (centres undefined) | 65.2% (inactive) | 67.2% | 0.93 (inactive) | -3.71% (inactive) | -1.18% (inactive) | 0.89 (inactive) | -0.249 (inactive) | -1% (inactive) | 3.2% |  |
| COc1cc(C(=O)NC2CCCNC2)cc(OC)c1OC (centres undefined) | 134% (inactive) | 80.6% | 1 (inactive) | 2.77% (inactive) | 2.98% (inactive) | 0.98 (inactive) | -0.315 (inactive) | 22.4% (inactive) | 2.8% |  |
| Cc1ccnc2c1NC(=O)c1cccnc1N2C1CC1 | 79.8% (inactive) | 69.1% | 1.05 (inactive) | 1.98% (inactive) | -5.49% (inactive) | 1 (inactive) | -1.18 (inactive) | 0% (inactive) | 1.8% |  |
| Nc1nc(N)nc(-c2cc(Cl)ccc2Cl)n1 | 141% (inactive) and 22.8% (inactive) | 129% and 67.5% | 1.05 (inactive) | -1.19% (inactive) | 2.21% (inactive) | 1.02 (inactive) | 0.00875 (inactive) | 0.6% (inactive) | 0.3% |  |
| O=C(NCCO[N+](=O)[O-])c1cccnc1 | 31.4% (inactive) and 90.9% (inactive) and 44.6% (inactive) | 48.5% and 74.2% and 98.5% | 1.04 (inactive) | 1.19% (inactive) | 0.67% (inactive) | 1.02 (inactive) | -0.101 (inactive) | -0.4% (inactive) | -0.5% |  |
| OCCOCCN1CCN(C2=Nc3ccccc3Sc3ccccc32)CC1 | 49.4% (inactive) and 94% (inactive) and 56.9% (inactive) | 95.1% and 77.7% and 206% | 1.02 (inactive) | 1.98% (inactive) | 1.44% (inactive) | 0.95 (inactive) | 0.105 (inactive) | 3.8% (inactive) | 2.1% |  |
| COc1ccc(CN2CCN(C(c3ccc(F)cc3)c3ccc(F)cc3)CC2)c(OC)c1OC | 0.425% (inactive) and 2.35% (inactive) | 59.6% and 66% | 1 (inactive) | 1.19% (inactive) | 7.6% (inactive) | 0.91 (inactive) | 0.136 (inactive) | 8.4% (inactive) | 5.6% |  |
| CC1(C)S[C@@H]2[C@H](N=CN3CCCCCC3)C(=O)N2[C@H]1C(=O)O | 101% (inactive) | 79.6% | 1.06 (inactive) | -1.98% (inactive) | -4.72% (inactive) | 1.04 (inactive) | -0.418 (inactive) | 0.4% (inactive) | 0.8% |  |
| CC(Oc1c(Cl)cccc1Cl)C1=NCCN1 (centres undefined) | 53.2% (inactive) and 28% (inactive) | 69% and 138% | 0.98 (inactive) | -8.08% (inactive) | -3.54% (inactive) | 0.95 (inactive) | 0.439 (inactive) | -2.3% (inactive) | 0.3% |  |
| O=C1[C@H]2CCCC[C@H]2C(=O)N1CCCCN1CCN(c2nsc3ccccc23)CC1 | 42.7% (inactive) | 60.1% | 1 (inactive) | 0.4% (inactive) | -2.41% (inactive) | 0.96 (inactive) | -0.553 (inactive) | 10.9% (inactive) | 1% |  |
| CC(c1cc2ccccc2s1)N(O)C(N)=O (centres undefined) | 58.4% (inactive) and 101% (inactive) and 41.5% (inactive) | 101% and 79.1% and 102% | 1.02 (inactive) | 2.77% (inactive) | -0.87% (inactive) | 1.01 (inactive) | -0.124 (inactive) | 0.1% (inactive) | 0.8% |  |
| CNCCCCOc1ccccc1Cc1ccccc1 | 22.1% (inactive) | 54.6% | 1 (inactive) | -4.36% (inactive) | -0.87% (inactive) | 0.96 (inactive) | -0.524 (inactive) | 1.7% (inactive) | 1.6% |  |
| Cc1ccc(NC(=O)c2ccc(CN3CCN(C)CC3)cc2)cc1Nc1nccc(-c2cccnc2)n1 | 17.1% (inactive) and 60.3% (inactive) | 65.9% and 227% |  |  |  |  | -0.734 (inactive) | 7.1% (inactive) | -0.1% |  |
| Cc1nc2ccc(CN(C)c3ccc(C(=O)N[C@@H](CCC(=O)O)C(=O)O)s3)cc2c(=O)[nH]1 | 12.1% (inactive) | 89.6% | 0.88 (inactive) | -4.59% (inactive) | 17.7% (inactive) | 0.88 (inactive) |  | 61.4% (active) | 62.4% | inactive |
| CC(C)c1nc(CN(C)C(=O)N[C@H](C(=O)N[C@@H](Cc2ccccc2)C[C@H](O)[C@H](Cc2ccccc2)NC(=O)OCc2cncs2)C(C)C)cs1 | 53.8% (inactive) | 79.2% | 1.03 (inactive) | 3.56% (inactive) | 9.91% (inactive) | 0.89 (inactive) | 0.723 (inactive) | 7.7% (inactive) | 5.1% |  |
| CC(C)(C#N)c1cc(Cn2cncn2)cc(C(C)(C)C#N)c1 | 73.5% (inactive) and 47.4% (inactive) | 67.1% and 158% | 0.93 (inactive) | -0.22% (inactive) | 1.18% (inactive) | 0.92 (inactive) | 1.38 (inactive) | 0.3% (inactive) | 1.7% |  |
| C[C@@H]1CN(CCCn2c3ccccc3c3ccccc32)C[C@H](C)N1 | 35.7% (inactive) | 37.6% | 0.94 (inactive) | -6.33% (inactive) | 1.18% (inactive) | 0.94 (inactive) | -0.119 (inactive) | 6.5% (inactive) | 4.9% |  |
| CCc1c2c(nc3ccc(OC(=O)N4CCC(N5CCCCC5)CC4)cc13)-c1cc3c(c(=O)n1C2)COC(=O)[C@]3(O)CC | 136% (inactive) and 106% (inactive) | 95.2% and 90.6% |  |  |  |  | -0.00941 (inactive) | 11.6% (inactive) | 1.5% |  |

Source: PubChem BioAssay
